In PubChem BioAssay AID504652 (National Center for Advancing Translational Sciences (NCATS), 2011):
Among all 360,000 compounds or so, about 11,000 (3.1%) were called active. Rule as the data show it: active = activity change below about -30%; inactive = the rest. The entries come from a sample that favours actives as a whole.

biological target: D(1A) dopamine receptor (Homo sapiens) (UniProt P21728); test: Antagonist of Human D 1 Dopamine Receptor: qHTS; conditions: HEK293 TREx D1 cells, calcium flux, dopamine EC80; at 10 µM; stronger effect = lower value
Sequence (P21728 whole entry, looked up): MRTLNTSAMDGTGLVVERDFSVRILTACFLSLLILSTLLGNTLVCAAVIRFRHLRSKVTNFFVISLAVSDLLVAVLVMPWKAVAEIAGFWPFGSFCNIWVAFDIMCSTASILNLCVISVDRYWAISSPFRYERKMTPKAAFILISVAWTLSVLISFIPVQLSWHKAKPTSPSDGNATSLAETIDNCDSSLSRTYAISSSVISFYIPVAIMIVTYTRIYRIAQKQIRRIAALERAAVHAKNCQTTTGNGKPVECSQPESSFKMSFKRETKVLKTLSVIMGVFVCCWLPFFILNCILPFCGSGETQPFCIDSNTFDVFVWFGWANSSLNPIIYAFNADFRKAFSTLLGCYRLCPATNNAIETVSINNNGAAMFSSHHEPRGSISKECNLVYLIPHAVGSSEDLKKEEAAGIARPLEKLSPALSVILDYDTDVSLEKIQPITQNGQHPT
Method in brief: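 Tetracycline-induced HEK293 Trex D1 cells, force-coupled to calcium, dye-loaded; compounds added and read 180 s, then EC80 dopamine added and calcium flux tracked kinetically another 180 s.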
% is scaled to controls: 0 for no effect and ±100 for the full control effect.

| Compound | activity change, negative = inhibition |
| --- | --- |
| CCN(CC)CCC(c1ccc2c(c1)OCO2)c1c(OC)cc(OC)c2c(-c3ccccc3)cc(=O)oc12 (centres undefined) | -32.2% (active) |
| Cc1ccc(OCC(=O)OC(C)CN(C)Cc2ccccc2)cc1 (centres undefined) | -3.69% (inactive) |
| CCCNC(=O)c1ccc2c(c1)ncn2-c1ccc(C)cc1C | -21.9% (inactive) |
| Fc1ccc(Cn2nnnc2C(c2cccs2)N2CCCCCC2)cc1 (centres undefined) | -36.7% (active) |
| Cc1cc(C)n(Cc2cnc(N3CCOCC3)s2)n1 | -31% (active) |
| CC(Sc1nn(-c2ccc(Cl)cc2)c(=S)s1)C(=O)NCC1CCCO1 (centres undefined) | -0.972% (inactive) |
| O=C(O)CCC(=O)N(Cc1ccccc1)Cc1ccccc1 | -11.6% (inactive) |
| Cc1c(Cl)cccc1NC(=O)C1CCCN(c2ncnc3onc(C)c23)C1 (centres undefined) | -3.12% (inactive) |
| O=C(Nc1ccccc1F)c1ccccc1-c1ccc(C(F)(F)F)cc1 | -10% (inactive) |
| CC(C)Cn1c(=O)c2ccccc2n2c(CCC(=O)N3CCN(c4cccc(Cl)c4)CC3)nnc12 | -9.12% (inactive) |
| CC(C)S(=O)(=O)c1oc(-c2ccc(F)cc2)nc1S(=O)(=O)c1ccc(F)cc1 | 6.44% (inactive) |
| CCC(=O)N1CCN(c2ccccc2NC(=O)COc2cccc(C)c2C)CC1 | 3.4% (inactive) |
| O=C(CSc1ccc(-c2ccccc2)nn1)NCC1CCCO1 (centres undefined) | 5.37% (inactive) |
| CCOc1ccc(OCC)c(NC(=O)c2c(C)nn(-c3ccccc3)c2-n2cccc2)c1 | 7.71% (inactive) |
| Cc1cccc(NC(=O)CN(c2ccc(C(C)C)cc2)S(=O)(=O)c2c(C)nn(C)c2C)c1C | -5.46% (inactive) |
| O=C(NCc1nnc(C(=O)Nc2ccc(C(F)(F)F)cc2Cl)o1)c1ccccc1 | -10% (inactive) |
| COc1cc(C(=O)OCc2ccc([N+](=O)[O-])cc2)cc(OC)c1OC | -36.8% (active) |
| CCOC(=O)c1c(C)[nH]c(C)c1S(=O)(=O)N(C)CC(=O)N1CCN(c2ccccc2)CC1 | 1.35% (inactive) |
| COc1cc(CNCCSc2nnnn2C)ccc1OCc1ccc(Cl)cc1Cl | 0.753% (inactive) |
| CCC(=O)N1CCc2cc(CNC(=O)Nc3ccccc3Cl)ccc21 | 8.55% (inactive) |
| CC(=O)N1CCCc2cc(S(=O)(=O)N3CCC(C(=O)NC4CCCCC4)CC3)ccc21 | 0.0767% (inactive) |
| CC(=O)N1C(=O)/C(=C2\SC(=S)N(NC(=O)c3ccc(O)cc3)C2=O)c2ccccc21 | 2.62% (inactive) |
| Cc1cccc(CC(=O)Nc2c3c(nn2-c2cccc(Cl)c2)CS(=O)C3)c1 (centres undefined) | -0.884% (inactive) |

| Compound | activity change, negative = inhibition |
| --- | --- |
| COC(=O)CC1=NN(c2nc(C)cc(C)n2)C(=O)C1 | 3.03% (inactive) |
| CCOC(=O)Cn1c(=O)n(-c2ccccc2OC)c2nc(-c3cccc(F)c3)nc(C(N)=O)c21 | -25% (inactive) |
| Cc1ccc(S(=O)(=O)c2nc(NCCCn3ccnc3)sc2Cl)cc1 | 8.73% (inactive) |
| O=C(Cn1cnc2c(cnn2-c2ccc(F)cc2)c1=O)NCCc1ccccc1 | -6.16% (inactive) |
| CCc1ccc(CNC(=O)c2cc3cc4ccc(OC)cc4nc3o2)cc1 | 2.97% (inactive) |
| CCc1ccc(CN(Cc2ccco2)C(=O)c2ccccc2Cl)cc1 | -13.4% (inactive) |
| COc1ccc(N2CCN(CCNC(=O)CCN3C(=O)COc4ccccc43)CC2)cc1 | 2.07% (inactive) |
| COc1ccc(N2CCN(C(=O)CCSCc3ccccc3F)CC2)cc1 | -20.6% (inactive) |
| O=C1CCCN1C(=O)COc1ccc([N+](=O)[O-])cc1 | -83.3% (active) |
| COc1ccc(S(=O)(=O)N2CCN(C)CC2)c(C)c1 | -0.84% (inactive) |
| O=C(CNC(=O)c1ccc2ccccc2c1)Nc1ncccc1O | -39.8% (active) |
| COc1ccc(C)cc1-n1c(-c2ccc(C)cc2)cc2c1CC(C)(C)CC2=O | 12.6% (inactive) |
| FC(F)(F)c1cc(Nc2nc3ccccc3c3nncn23)ccc1Cl | -0.606% (inactive) |
| COC(=O)c1c(C)[nH]c(C(=O)/C=C/c2ccc(Cl)cc2)c1C | -47.4% (active) |
| Cc1ccc(S(=O)(=O)c2nnn3c2nc(N2CCN(c4ccccn4)CC2)c2ccccc23)cc1 | -20.2% (inactive) |
| COc1ccccc1NC(=O)Cn1cnc2ccc(S(=O)(=O)N3CCC(C)CC3)cc2c1=O | 0.0222% (inactive) |
| CCCCNC(=O)CSc1nccn1Cc1ccccc1 | 23.5% (inactive) |
| CCOC(=O)c1c(NC(=O)CSc2cn(CC)c3ccccc23)sc2c1CCC2 | -30.9% (active) |
| Cn1nc(-c2ccccc2)c(CSc2cccc(Cl)c2)c1Cl | 2.15% (inactive) |
| Cc1ccc(-c2cc(C(=O)NCc3cn(C)nc3C)c3cc(Br)ccc3n2)cc1 | -1.17% (inactive) |
| CCOc1ccc(CNC(=O)c2ccc(CS(=O)c3ccccc3)o2)cc1 (centres undefined) | -7.56% (inactive) |
| Cc1ccc(Nc2c(-c3ccc(N(C)C)cc3)nc3nc[nH]n23)cc1 | 1.41% (inactive) |
| Cc1cccc(CSc2nc3ccncc3n2Cc2ccc(C(=O)O)cc2)c1 | 14.5% (inactive) |

| Compound | activity change, negative = inhibition |
| --- | --- |
| CC(C)c1ccc(C2CC(=O)N3CN(C4CCCCC4)CSC3=C2C#N)cc1 (centres undefined) | -4.95% (inactive) |
| COc1ccc(N2CCN(C(=O)C3CCCN(C(=O)c4cc5sccc5n4C)C3)CC2)cc1 (centres undefined) | -16.9% (inactive) |
| CCCCc1nn2c(=O)cc(COC(=O)c3cccc(NC(=O)COc4ccccc4)c3)nc2s1 | -12.5% (inactive) |
| COCC(C)NS(=O)(=O)c1ccc(N2CCCCS2(=O)=O)cc1 (centres undefined) | -32.2% (active) |
| COc1ccccc1NC(=O)C1=C(C)Nc2ncnn2C1c1sccc1C (centres undefined) | 2.71% (inactive) |
| c1ccc(C2CNCc3c2ccc2ccccc32)cc1 (centres undefined) | -39.2% (active) |
| Cc1cc(C)cc(NC(=O)CSc2oc(-c3ccccc3)nc2S(=O)(=O)c2ccc(Cl)cc2)c1 | -12.1% (inactive) |
| Cc1cc(C)cc(NC(=O)CCS(=O)(=O)c2cc3c4c(c2)CCN4C(=O)CC3)c1 | 20.6% (inactive) |
| CCc1ccc(S(=O)(=O)n2ccnc2)cc1 | -16.9% (inactive) |
| Cc1ccc(S(=O)(=O)c2c(Nc3cccc(Cl)c3)sc(C(=O)c3ccc4c(c3)OCO4)c2N)cc1 | -41.6% (active) |
| Cc1cc(C)c2nc(NC(=O)C3CCCO3)sc2c1 (centres undefined) | -5.2% (inactive) |
| CN1CCN(c2ccc(NC(=O)COc3ccc(Cl)cc3Cl)cc2)CC1 | -32% (active) |
| O=[N+]([O-])c1ccccc1OCCCCN1CCCCC1 | -54.3% (active) |
| COc1ccc(SCc2cc(=O)c3ccc(C)c(C)c3[nH]2)cc1 | 7.95% (inactive) |
| COc1ccc(-c2cccc(NS(=O)(=O)c3cc(C)c(OC)c(C)c3C)c2)nn1 | -20.7% (inactive) |
| O=C(CSc1ccccc1)Nc1ccc(C(=O)Nc2cccc(O)c2)cc1 | -29.1% (inactive) |
| CCCOc1ccc(C2=CSC3=NCCN23)cc1Cl | 3.06% (inactive) |
| CCN(Cc1ccccc1)C(=O)Cc1ccc(OC)c(S(=O)(=O)N2CCOCC2)c1 | -8.6% (inactive) |
| CCc1cccc(NC(=O)c2cnc(N3CCOCC3)c3ccccc23)c1 | -4.31% (inactive) |
| Cc1cc(NS(=O)(=O)c2ccc3oc(=O)c4ncn(C)c4c3c2)ccc1Br | -1.47% (inactive) |
| Fc1ccccc1C(c1nnnn1Cc1ccc2c(c1)OCO2)N1CCN(Cc2ccccc2)CC1 (centres undefined) | 19.9% (inactive) |
| COC(=O)C1=C(C(=O)OC)[C@@H]2N(C)c3ccccc3[C@@]23C[C@@H](C(=O)OC)N(C(C)=O)C3=N1 | -45.5% (active) |
| COc1cccc(CNC(=O)c2ccc3c(Cl)c4c(nc3c2)CCCC4)c1 | -2.7% (inactive) |

| Compound | activity change, negative = inhibition |
| --- | --- |
| CCOc1ccc(CCNC(=O)c2c(C)oc3ncn(C)c(=O)c23)cc1 | 3.92% (inactive) |
| COc1c(O)ccc2c1CN1CCc3cc4c(cc3C1C2)OCO4 (centres undefined) | -67.5% (active) |
| CCCNc1ncnc2c1c(-c1ccccc1)cn2-c1ccc(OCC)cc1 | 36.7% (inactive) |
| COc1ccc(Cn2cc(C(=O)c3ccc(C)cc3)c(=O)c3cc(OC)c(OC)cc32)cc1 | -0.034% (inactive) |
| COC(=O)c1ccccc1NC(=O)c1cnn(-c2ccc(F)cc2)c1-n1cccc1 | 15% (inactive) |
| O=C(CS(=O)(=O)c1cccc2nsnc12)N1CCN(c2cccc(Cl)c2)CC1 | -13.7% (inactive) |
| CC1Sc2ccc(S(=O)(=O)CCC(=O)NCc3ccccc3Cl)cc2NC1=O (centres undefined) | -9.63% (inactive) |
| COc1ccc(C2N=C(N)N=C(N)N2c2ccccc2)cc1OC (centres undefined) | -44.6% (active) |
| Cc1ccc(CNC(=O)CCc2c(C)nn(-c3ccc(N4CCCC4)nn3)c2C)cc1 | -0.419% (inactive) |
| CCc1ccc(N(CC)C(=O)CCn2cnc3onc(-c4ccc(F)cc4)c3c2=O)cc1 | -6.1% (inactive) |
| OCCn1c(-c2ccccc2)csc1=Nc1ccccc1 | -45.5% (active) |
| Oc1ccc(Cl)cc1C1C=C(c2ccc3c(c2)OCO3)NC(c2ccc(F)c(Br)c2)N1 (centres undefined) | -22.1% (inactive) |
| CSc1ccc(CCNC(=O)c2cc(C)nc3c2c(C)nn3-c2cccc(F)c2)cc1 | -11.8% (inactive) |
| Fc1ccccc1Cn1cnc(NC(=S)NCCc2ccccc2)n1 | 0.584% (inactive) |
| COC(=O)c1scc(-c2ccc(C)cc2)c1S(=O)(=O)Nc1cc(Cl)c(OC)cc1OC | 10.2% (inactive) |
| CC1Cc2ccccc2N1C(=O)CSc1nnc(-c2ccc(S(=O)(=O)N3CCCC3)cc2)n1C (centres undefined) | -5.59% (inactive) |
| COC(=O)CSc1nnc(NC(=O)CCc2ccccc2)s1 | 5.96% (inactive) |
| COc1cc(OC)c(NC(=O)c2cc(S(=O)(=O)N3CCCC3)cn2C)cc1Cl | -11% (inactive) |
| CC(=O)NNC1=Nc2ccccc2N(C)C(C)C1 (centres undefined) | 3.33% (inactive) |
| Cc1ccc2oc3c(c(=O)c2c1)C(c1ccc(O)cc1)N(Cc1ccc2c(c1)OCO2)C3=O (centres undefined) | 0.447% (inactive) |
